From the supplement of paper PMC10981050
Several values for one entry are separate records, joined by “and”; a condition that tells them apart may be missing. Equal values may be shown once. Where a name gives a salt, the structure may show the parent alone.

Experiments:
Assay in all cases: cell viability relative to vehicle control; higher = less cytotoxic
Details in all cases: 10 µM
[1] = test system: K562
Summary of the method: (§1)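 Four leukaemia lines, as CRISPR-edited mutant clones and isogenic wild-type clones, were tested against Selleck bioactive, kinase and epigenetic probe libraries after removal of identity-inconsistent compounds. Cells were exposed to a single 10 µM dose for 48 h, and CellTiter-Glo luminescence was then read. Viability was calculated relative to the on-plate vehicle control.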

[2] = test system: MARIMO
Summary of the method: as §1

[3] = test system: MOLM14
Summary of the method: as §1

[4] = test system: OCI-AML2
Summary of the method: as §1

Structure (SMILES) | cell viability ([1]; SRSF2 genotype: SRSF2 P95H/wt) | cell viability ([1]; SRSF2 genotype: SRSF2 wt/wt) [%] | cell viability ([2]; SRSF2 genotype: SRSF2 P95H/wt) [%] | cell viability ([2]; SRSF2 genotype: SRSF2 wt/wt) [%] | cell viability ([3]; SRSF2 genotype: SRSF2 P95H/wt) [%] | cell viability ([3]; SRSF2 genotype: SRSF2 wt/wt) [%] | cell viability ([4]; SRSF2 genotype: P95H/wt) [%] | cell viability ([4]; SRSF2 genotype: wt/wt) [%]
Nc1nc(Cl)nc2c1ncn2[C@H]1C[C@H](O)[C@@H](CO)O1 [Cladribine] | 94.3% and 104% | 101 | 12.2 | 8.19 | 2.38 | 0.54 | 4.93 | 4.28
CNCc1ccc(-c2cc(-c3nc(-c4ccc(S(=O)(=O)C(C)C)cc4)cnc3N)on2)cc1 | 3.16% and 2.89% | 1.89 | 0.36 | 0.32 | 0.28 | 0.34 | 0.39 | 0.9
O=C(O)Cn1nnc(-c2cc(N3CCC(Oc4cc(F)ccc4Br)CC3)no2)n1 | 106% and 102% | 110 | 101 | 104 | 103 | 103 | 101 | 103
Cc1ncc([N+](=O)[O-])n1CC(C)O (centres undefined) [Secnidazole (Flagentyl)] | 100% and 109% | 106 | 100 | 105 | 104 | 108 | 114 | 93.1
c1cn2cc(-c3ccc4cn[nH]c4c3)nc(Nc3ccc(N4CCOCC4)cc3)c2n1 [Entospletinib (GS-9973)] | 89.8% and 84.7% | 95.7 | 89.5 | 89.9 | 79 | 95.6 | 92.5 | 85.6
CCCCCCCCCC(C)O (centres undefined) [2-Undecanol] | 109% and 107% | 105 | 111 | 102 | 110 | 108 | 110 | 105
CC[C@@H](N)CNc1ccnc(-c2cc(-c3cnn(C)c3)ccc2O)n1 | 5.05% and 8.35% | 7.08 | 2.69 | 1.1 | 0.8 | 0.44 | 1.45 | 10.8
Cc1ccc(C(=O)N(CCCN)[C@@H](c2nc3cc(Cl)ccc3c(=O)n2Cc2ccccc2)C(C)C)cc1 | 0.81% and 1.13% | 0.6 | 0.37 | 0.68 | 0.2 | 0.34 | 0.16 | 0.25
OC(Cn1cncn1)(Cn1cncn1)c1ccc(F)cc1F [Fluconazole] | 112% and 99.8% | 101 | 98 | 107 | 103 | 101 | 96.9 | 95.7
Clc1ccc(C2(c3ccc(-c4cn[nH]c4)cc3)CCNCC2)cc1 | 44.6% and 48.5% | 34.5 | 40.3 | 45 | 24.2 | 12.5 | 21.6 | 27.4
O=C1c2c(O)cc(O)cc2O[C@H](c2cc(O)c(O)c(O)c2)[C@H]1O [Dihydromyricetin (Ampeloptin)] | 111% and 107% | 114 | 112 | 110 | 110 | 107 | 112 | 107
CC1=C(/C=C/C(C)=C/C=C/C(C)=C\C(=O)O)C(C)(C)CCC1 [Isotretinoin] | 91.5% and 95.7% | 87.2 | 69.3 | 76.9 | 65.4 | 81.5 | 15.7 | 41.8
Cc1c(Cc2ccc3ccccc3n2)c2cc(F)ccc2n1CC(=O)O | 102% and 99.7% | 98.8 | 97.5 | 108 | 98.5 | 103 | 90.4 | 107
Cn1cc(C2=C(c3ccc(Cl)cc3Cl)C(=O)NC2=O)c2ccccc21 | 97.9% and 94.8% | 94.2 | 94.7 | 105 | 103 | 99.1 | 95.8 | 107
CC/C(=C(/c1ccc(/C=C/C(=O)O)cc1)c1ccc2[nH]ncc2c1)c1ccc(F)cc1Cl [Brilanestrant (GDC-0810, ARN-810)] | 100% and 106% | 96.2 | 102 | 95.1 | 86.8 | 92.3 | 96.9 | 102
Nc1nc(F)nc2c1ncn2[C@@H]1O[C@H](COP(=O)(O)O)[C@@H](O)[C@@H]1O [Fludarabine Phosphate (Fludara)] | 105% and 112% | 98.7 | 64.2 | 84.9 | 88.1 | 101 | 6.47 | 10.8
COc1cc2c(Oc3ccc4[nH]c(C)cc4c3F)ccnc2cc1OCC1(N)CC1 [Anlotinib (AL3818) dihydrochloride] | 19.7% and 32.9% | 24.9 | 5.61 | 5.93 | 9.28 | 3.53 | 17.5 | 17.3
NCC(=O)Nc1ccc(-n2nc(C(F)(F)F)cc2-c2ccc3c(ccc4ccccc43)c2)cc1 | 0.38% and 0.39% | 0.29 | 0.31 | 0.5 | 0.18 | 0.22 | 0.19 | 0.23
COc1ccc([C@@H]2CC(=O)c3c(O)cc(O[C@@H]4O[C@H](CO[C@@H]5O[C@@H](C)[C@H](O)[C@@H](O)[C@H]5O)[C@@H](O)[C@H](O)[C@H]4O)cc3O2)cc1O [Hesperidin] | 105% and 115% | 111 | 107 | 109 | 109 | 113 | 112 | 97.2
CNC(=O)c1ccc(N2C(=S)N(c3ccc(C#N)c(C(F)(F)F)c3)C(=O)C2(C)C)cc1F [MDV3100 (Enzalutamide)] | 84.9% and 91.7% | 89.2 | 90.4 | 89.1 | 89.2 | 90.3 | 83.3 | 80.3
CC(=O)Nc1nc(C)c(-c2ccc(Cl)c(S(=O)(=O)NCCO)c2)s1 | 74.9% and 77.5% | 81.1 | 38.1 | 38.7 | 32.8 | 37.1 | 12.2 | 24.4
C[C@@H](O)[C@H]1C(=O)N2C(C(=O)O)=C(S[C@@H]3CN[C@H](C(=O)Nc4cccc(C(=O)O)c4)C3)[C@H](C)[C@H]12 [Ertapenem sodium] | 108% and 107% | 105 | 103 | 109 | 99.6 | 107 | 97.1 | 99.8

Structure (SMILES) | cell viability ([1]; SRSF2 genotype: SRSF2 P95H/wt) | cell viability ([1]; SRSF2 genotype: SRSF2 wt/wt) [%] | cell viability ([2]; SRSF2 genotype: SRSF2 P95H/wt) [%] | cell viability ([2]; SRSF2 genotype: SRSF2 wt/wt) [%] | cell viability ([3]; SRSF2 genotype: SRSF2 P95H/wt) [%] | cell viability ([3]; SRSF2 genotype: SRSF2 wt/wt) [%] | cell viability ([4]; SRSF2 genotype: P95H/wt) [%] | cell viability ([4]; SRSF2 genotype: wt/wt) [%]
CCN1CC(CCN2CCOCC2)C(c2ccccc2)(c2ccccc2)C1=O (centres undefined) [Doxapram HCl] | 104% and 111% | 112 | 112 | 111 | 104 | 109 | 111 | 95.4
Cc1nc(NC(=O)N2CCC[C@H]2C(N)=O)sc1-c1ccnc(C(C)(C)C(F)(F)F)c1 [Alpelisib (BYL719)] | 93.3% and 102% | 90.4 | 55.6 | 52.6 | 52.6 | 65.1 | 32.2 | 41
O=C(Nc1cc(C(F)(F)F)cc(C(F)(F)F)c1)c1cc(Cl)ccc1O | 5.29% and 8.22% | 5.97 | 19 | 18.3 | 10.3 | 8.64 | 2.4 | 8.72
Fc1ccc(Cl)cc1-c1nc(Nc2ccncc2)c2nccnc2n1 | 86.8% and 88.9% | 79.9 | 92.1 | 104 | 108 | 96 | 104 | 103
CC[C@]1(O)C[C@H]2CN(CCc3c([nH]c4ccccc34)[C@@](C(=O)OC)(c3cc4c(cc3OC)N(C=O)[C@H]3[C@@](O)(C(=O)OC)[C@H](OC(C)=O)[C@]5(CC)C=CCN6CC[C@]43[C@@H]65)C2)C1 [Vincristine Sulfate] | 13.6% and 37% | 35.8 | 6.92 | 9.68 | 0.94 | 1.22 | 5.06 | 9.32
Cc1ccc(O)c([C@H](CCN(C(C)C)C(C)C)c2ccccc2)c1 [Tolterodine tartrate (Detrol LA)] | 80.3% and 94% | 87.2 | 75.7 | 81.6 | 70 | 83.4 | 88.6 | 84
NC[C@H](O)c1ccc(O)c(O)c1 [Noradrenaline bitartrate monohydrate (Levoph] | 86.5% and 94.4% | 98.2 | 92.6 | 94.3 | 85.7 | 93.7 | 96.7 | 103
CN1CCN(C(=O)C=Cc2ccc([N+](=O)[O-])o2)CC1 | 43.9% and 54.3% | 65.3 | 65 | 72.4 | 40.7 | 35.7 | 24.7 | 42.6
CCC(CC)(NC(=O)C(C)C)C(=O)N[C@@H](CCCN=C(N)N)C(=O)NC1(C(=O)NC(c2ccc(F)cc2)c2ccc(F)cc2)CCCC1 | 98.6% and 103% | 106 | 93.8 | 98.3 | 93.4 | 99.3 | 97.9 | 108
C[N+]1(C)CCC(=C(c2ccccc2)c2ccccc2)CC1 [Diphemanil Methylsulfate] | 92.5% and 98% | 96.6 | 101 | 106 | 99 | 98.6 | 99.8 | 101
COc1ccccc1OCC(O)CN1CCN(CC(=O)Nc2c(C)cccc2C)CC1 (centres undefined) [Ranolazine dihydrochloride] | 92.7% and 97.6% | 101 | 96.7 | 103 | 98.8 | 100 | 102 | 111
COc1ccc(-c2ccc3c(N4CCOC[C@@H]4C)nc(N4CCOC[C@@H]4C)nc3n2)cc1CO | 39.7% and 40.4% | 35.5 | 54.4 | 46.2 | 30.4 | 26.2 | 26.5 | 27.7
COc1ccc(CNc2nc(N3CCC[C@H]3CO)ncc2C(=O)NCc2ncccn2)cc1Cl [Avanafil] | 96.2% and 96.6% | 98.8 | 104 | 106 | 103 | 104 | 102 | 105
CC(N)C12CC3CC(CC(C3)C1)C2 (centres undefined) [Rimantadine (Flumadine)] | 101% and 98.2% | 108 | 98.9 | 104 | 99.8 | 102 | 89.8 | 96.6
OC[C@@H](O)[C@@H](O)[C@H](O)[C@H](O)CO [D-Mannitol (Osmitrol)] | 98% and 97.7% | 106 | 107 | 116 | 107 | 109 | 97 | 100
Cc1c(C(=O)NN2CCCCC2)nn(-c2ccc(Cl)cc2Cl)c1-c1ccc(Cl)cc1 | 81.6% and 88% | 74.5 | 93.7 | 93 | 88.5 | 87 | 91.8 | 90.9
O=CC[C@@H](O)[C@H](O)[C@H](O)CO [2-Deoxy-D-glucose] | 104% and 94.5% | 99.2 | 101 | 107 | 102 | 101 | 91.3 | 108
O=c1c(O)c(-c2ccc(O)cc2)oc2cc(O)cc(O)c12 [Kaempferol] | 96.1% and 106% | 108 | 98.1 | 117 | 57.4 | 68 | 81.7 | 67.5
COc1c(C)c2c(c(O)c1C/C=C(\C)CCC(=O)O)C(=O)OC2 [Mycophenolic acid] | 49.9% and 48.3% | 43.2 | 42.2 | 41.6 | 10.9 | 3.65 | 13.9 | 13
CN1CCN(c2cccc(Nc3nc4c(-c5ccc(S(C)(=O)=O)cc5)cccn4n3)c2)CC1 | 68% and 76.9% | 70.5 | 67.1 | 67.8 | 3.24 | 3.52 | 11.9 | 22.6
CC(=O)c1ccc(C)cc1O [2'-Hydroxy-4'-methylacetophenone] | 97.1% and 95% | 104 | 95.6 | 103 | 102 | 102 | 94.5 | 107
